Measurements as given in PubChem BioAssay AID1159580 (chemical genetic matrix, 2015).
Out of some 5,500 compounds screened, about 2,000 (36%) were called active. Inconclusive results (about 18%) are left out. Cut-off read from the data, not from the text of the source: active = normalized growth mostly below about 0.91 (no sharp cut-off); inconclusive = no clear call, values can overlap the other calls; inactive = mostly above about 0.92. The list shows a part of the results.

Assay: chemical genetic growth profiling, strain panel (AID 1159580);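 note: tested at 20 µM; growth read once vehicle control cultures reached saturation at 30 °C; 1 = growth at the plate median or of vehicle wells; lower values mean less growth of the strain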
Settings: growth OD
[1] = S. cerevisiae deletion strains, locus YDR150W, strain NUM1, stronger effect = lower value
[2] = S. cerevisiae deletion strains, locus YMR263W, strain SAP30, stronger effect = lower value
[3] = S. cerevisiae deletion strains, locus YPL055C, strain LGE1, stronger effect = lower value
[4] = S. cerevisiae deletion strains, locus YPL241C, strain CIN2, stronger effect = lower value

Measured: normalized growth

NCC(O)C1CCCCCCC1 (configuration not stated)
inactive: S. cerevisiae deletion strains, locus YAL040C, strain CLN3, stronger effect = lower value 1.01 | S. cerevisiae deletion strains, locus YCL061C, strain MRC1 (second series), stronger effect = lower value 1.01 | [1] 0.995 | S. cerevisiae deletion strains, locus YDR363W, strain ESC2, stronger effect = lower value 0.994 | S. cerevisiae deletion strains, locus YER002W, strain NOP16, stronger effect = lower value 0.999 | [2] 0.999 | S. cerevisiae deletion strains, locus YNL175C, strain NOP13, stronger effect = lower value 1.01 | S. cerevisiae deletion strains, locus YNL197C, strain WHI3, stronger effect = lower value 1.01 | S. cerevisiae deletion strains, locus YNL224C, strain SQS1, stronger effect = lower value 1 | S. cerevisiae deletion strains, locus YOR083W, strain WHI5 (second series), stronger effect = lower value 1.04 | [3] 0.992 | [4] 1

COc1ccc(CN2C(=O)CSC2c2ccccn2)cc1 (configuration not stated)
inactive: S. cerevisiae deletion strains, locus YAL013W, strain DEP1, stronger effect = lower value 1.01 | S. cerevisiae deletion strains, locus YBR229C, strain ROT2, stronger effect = lower value 0.995 | S. cerevisiae deletion strains, locus YCL061C, strain MRC1, stronger effect = lower value 0.977 | S. cerevisiae deletion strains, locus YDL101C, strain DUN1, stronger effect = lower value 1.01 | S. cerevisiae deletion strains, locus YDL134C, strain PPH21, stronger effect = lower value 1 | [1] 1.01 | S. cerevisiae deletion strains, locus YEL061C, strain CIN8, stronger effect = lower value 1.01 | S. cerevisiae deletion strains, locus YGR078C, strain PAC10, stronger effect = lower value 1.01 | S. cerevisiae deletion strains, locus YHR030C, strain SLT2, stronger effect = lower value 0.998 | S. cerevisiae deletion strains, locus YHR087W, strain rtc3, stronger effect = lower value 1.01 | S. cerevisiae deletion strains, locus YJL187C, strain SWE1, stronger effect = lower value 0.989 | S. cerevisiae deletion strains, locus YJR043C, strain POL32, stronger effect = lower value 0.995 | S. cerevisiae deletion strains, locus YJR075W, strain HOC1, stronger effect = lower value 1.01 | S. cerevisiae deletion strains, locus YKL190W, strain CNB1, stronger effect = lower value 1 | S. cerevisiae deletion strains, locus YLR039C, strain RIC1, stronger effect = lower value 0.97 | S. cerevisiae deletion strains, locus YLR058C, strain SHM2 (second series), stronger effect = lower value 0.991 | S. cerevisiae deletion strains, locus YLR085C, strain ARP6, stronger effect = lower value 0.971 | S. cerevisiae deletion strains, locus YLR262C, strain YPT6, stronger effect = lower value 0.953 | S. cerevisiae deletion strains, locus YML094W, strain GIM5, stronger effect = lower value 1.02 | S. cerevisiae deletion strains, locus YMR219W, strain ESC1, stronger effect = lower value 0.993 | [2] 0.993 | S. cerevisiae deletion strains, locus YNL153C, strain GIM3, stronger effect = lower value 0.999 | S. cerevisiae deletion strains, locus YNL298W, strain CLA4 (second series), stronger effect = lower value 0.994 | S. cerevisiae deletion strains, locus YNL322C, strain KRE1, stronger effect = lower value 1 | S. cerevisiae deletion strains, locus YNR030W, strain Alg12, stronger effect = lower value 1 | S. cerevisiae deletion strains, locus YOL006C, strain TOP1, stronger effect = lower value 0.988 | [3] 1 | [4] 1.07 | S. cerevisiae deletion strains, locus YPR135W, strain CTF4, stronger effect = lower value 0.985 | S. cerevisiae strains, strain wild type, stronger effect = lower value 1
